40 molecules from PubChem BioAssay (Tox21) can be followed below.

Results filed as inconclusive are left out. A number with no mark means an inactive call. Calls follow the shape of the dose curve; as a rule, active = well fitted cell-killing curve with a large enough effect in the repeat runs; inconclusive = weak or mixed curves; inactive = flat fitted curve, though single readings scatter.
% is scaled to controls: 0 for no effect and ±100 for the full control effect.

This assay is described as follows: qHTS RealTime-Glo MT Cell Viability Assay in HepG2 cells - 16 hour (AID 1224885). Also: nearly all actives have a fitted effect of over 50% in size. The following applies: RealTime-Glo luminescence; series mostly up to 76.8 µM; activity change, negative = cytotoxic: at the top concentration. From the text:
U.S. Tox21 Program National Center for Advancing Translational Sciences [NCATS] NIH Chemical Genomics Center [NCGC] U.S. Environmental Protection Agency [EPA] National Institutes of Environmental Health Sciences [NIEHS] National Toxicology Program [NTP] U.S. Food and Drug Administration [FDA] Tox21 Assay Overview: Measure of cell viability is critical in the cell-base assay. Analysis of cell viability is necessary for the characterization of cell responses to cytotoxic drugs and environmental stress. A RealTime-Glo MT Cell Viability Assay to monitor cell viability in real time of continues cell culture during 40 hours of compound treatment was used to screen Tox21 10K library compounds in HepG2 cells. The RealTime-Glo MT Cell Viability Assay is a nonlytic, homogeneous, bioluminescent method to measure cell viability in real time using a simple, plate-based method. The assay involves adding NanoLuc luciferase and a cell-permeant prosubstrate to cells in culture. Viable cells reduce the proprietary prosubstrate to generate a substrate for NanoLuc luciferase. This substrate diffuses from cells into the surrounding culture medium, where it is rapidly used by the NanoLuc Enzyme to produce a luminescent signal. The signal correlates with the number of viable cells, making the assay well suited for cytotoxicity studies.
Tox21 Assay Protocol Summary: The mixture of HepG2 cell suspension and reagents were dispensed at 600cells/6 ul/well in 1536-well tissue culture treated black solid bottom plates using a Multidrop dispenser. After the assay plates were incubated at a 37 C/5% CO2 incubator for 5 hours, 23 nL of compounds dissolved in DMSO, positive and negative controls was transferred to the assay plate by a pintool work station. The plates were incubated at 37 C for 40 hours. The luminescence intensity were measured at 0h, 8h, 16h, 24h, 32h and 40h time points using ViewLux plate reader during compound treatment.
For orientation: Quantitative high-throughput screening tests each substance at several concentrations.
`C=CCOCC(O)CO` (stereo not given): the “activity change, negative = cytotoxic” value was -1.25%. Then `C[C@H]1C[C@H]2[C@@H]3CCC4=CC(=O)C=C[C@]4(C)[C@H]3C(=O)C[C@]2(C)[C@@]1(O)C(=O)CO`, with -2.18% [at 35.3 µM]. `CC(=O)N[C@H]1[C@H]([C@H](O)[C@H](O)CO)OC(C(=O)O)=C[C@@H]1N=C(N)N`: the “activity change, negative = cytotoxic” value was 4.11% [at 35.3 µM]. Consider `CN(C)CCCN(C)CCCN(C)C`, for which the “activity change, negative = cytotoxic” value is 0.113%. Take `c1ccc(CCc2ccccc2)cc1`: the “activity change, negative = cytotoxic” value was -1.21%. Then `CCCC(C)C(=O)OCC` (stereo not given), with 6.23%; and `Cc1ccnc(NS(=O)(=O)c2ccc(N)cc2)n1`, with -3.71% [at 35.3 µM]; and `C[N+]1(CC2COC(c3ccccc3)(c3ccccc3)O2)CCCCC1` (stereo not given), with -0.0866% [at 15.8 µM]. `C=CC(=O)OCCCl`: the “activity change, negative = cytotoxic” value was 3.25%. The value for `CC(=O)OCC(=O)[C@@]1(O)[C@H](C)C[C@H]2[C@@H]3CCC4=CC(=O)C=C[C@]4(C)[C@@]3(F)[C@@H](O)C[C@@]21C` was 0.701% [at 35.3 µM]; that for `CC(=O)C1CCCCC1=O` (stereo not given) was 2.07%. Take `O=C(O)c1cn(C2CC2)c2cc(N3CCNCC3)c(F)cc2c1=O`: the “activity change, negative = cytotoxic” value was 3.35% [at 35.3 µM]. Then `C1CCC2(CCCCO2)OC1`, with 4.32%.

Turning to `Cc1nc2ccc(CN(C)c3ccc(C(=O)N[C@@H](CCC(=O)O)C(=O)O)s3)cc2c(=O)[nH]1`, the “activity change, negative = cytotoxic” value is 0.355% [at 35.3 µM]. Then `CCCCCCC1CCC(=O)O1` (stereo not given), with 3.24%; and `CCCCCCCCCCCCSC`, with 3.55%; and `CO/N=C(\C(=O)N[C@@H]1C(=O)N2C(C(=O)O)=C(CSc3nc(=O)c(O)nn3C)CS[C@H]12)c1csc(N)n1`, with 2.24% [at 35.3 µM]. The value for `CCOC(=O)COC(=O)c1ccccc1C(=O)OCC` was 0.674%; that for `Cc1ccc(C(=O)c2ccc(CC(=O)O)n2C)cc1` was 1.9% [at 35.3 µM]. As for `COCCOCC(OC)OC`, the “activity change, negative = cytotoxic” value is 1.38% [at 35.3 µM].

`Nc1ccncc1N`: the “activity change, negative = cytotoxic” value is 1.57% [at 35.3 µM]. Then `CC(C)[C@H]1CC[C@@H](C)CC1=O`, with 3.39%; and `O=CN(CCO)CCO`, with 0.11%; and `O=C(CO)[C@@H](O)[C@H](O)[C@@H](O)CO`, with 2.16% [at 35.3 µM].

Take `CN1[C@@H]2CC[C@H]1CC(OC(=O)C(O)c1ccccc1)C2` (stereo not given in full): the “activity change, negative = cytotoxic” value is 1.35% [at 35.3 µM]. Then `CNCCO`, with 0.29%; and `CC(=O)NC(=O)c1ccccc1O`, with 3.05% [at 35.3 µM]; and `C[N+]12CCC(CC1)C(OC(=O)C(O)(c1ccccc1)c1ccccc1)C2` (stereo not given), with 0.389% [at 35.3 µM]. The value for `N[C@H](C(=O)O)[C@@H](O)c1ccc(O)c(O)c1` was -0.0696% [at 35.3 µM]. The value for `CO[C@@]1(NC(=O)C(C(=O)O)c2ccc(O)cc2)C(=O)N2C(C(=O)O)=C(CSc3nnnn3C)CO[C@@H]21` (stereo not given in full) was 1.68% [at 35.3 µM]; that for `CC[N+](CC)(CC)CCOc1cccc(OCC[N+](CC)(CC)CC)c1OCC[N+](CC)(CC)CC` was -5.05% [at 35.3 µM].

As for `COc1cc(-c2ccc(=O)[nH]n2)ccc1OC(F)F`, the “activity change, negative = cytotoxic” value is 4.13% [at 35.3 µM]. On to `NCCCC[C@H](N[C@@H](CCc1ccccc1)C(=O)O)C(=O)N1CCC[C@H]1C(=O)O`, for which the “activity change, negative = cytotoxic” value was 2.2% [at 35.3 µM]. Then `CC(=O)Oc1cccc(C)c1`, with 0.94% [at 35.3 µM]; and `CC(=O)c1cnccn1`, with 1.79%.

Turning to `OCCc1ccccn1`, the “activity change, negative = cytotoxic” value was 1.69%. With `O=C1c2ccccc2C(=O)c2cc(O)ccc21`, the “activity change, negative = cytotoxic” value was -5.08%. The value for `CCCCCC(C)N` (stereo not given) was 0.243% [at 35.3 µM]; that for `COc1ccnc(CS(=O)c2nc3cc(OC(F)F)ccc3[nH]2)c1OC` (stereo not given) was -0.539%.

On to `NC(=O)NC1N=C([O][Al])NC1=O` (stereo not given), for which the “activity change, negative = cytotoxic” value is 1.23% [at 35.3 µM].
